Compound activity as filed in PubChem.
G9a inh = qHTS Assay for Inhibitors of Histone Lysine Methyltransferase G9a; Potency, µM (titrated, usually from 102 µM), inactives show at the highest dose activity, negative = inhibition, hits mostly inhibitors; G9a H3K9 monomethylation, AlphaScreen, 2 h; actives 8.8% (n = 350,000); Histone-lysine N-methyltransferase EHMT2 (Homo sapiens), Q96KQ7; also: % is scaled to controls: 0 for no effect and ±100 for the full control effect; nearly all actives have a fitted effect of over 75% in size
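AlphaScreen detection with an anti-monomethyl H3K9 antibody quantified product after a 2 h room-temperature reaction containing 500 nM biotinylated H3K9 peptide, 20 µM SAM and 20 nM enzyme, which had been preincubated 15 min with compound.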
VDR inhibitor = Inhibitors of the vitamin D receptor (VDR): qHTS; Potency, µM, inactives show max response, negative = inhibition, hits mostly inhibitors; AID 504847, 2011; VDR-SRC2-3 peptide fluorescence polarization, 2 h; Vitamin D3 receptor (Homo sapiens), P11473; actives 0.93% (n = 400,000); also: % is scaled to controls: 0 for no effect and ±100 for the full control effect
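The screen uses fluorescence polarization to detect compounds that interfere with recruitment of the SRC2-3 coactivator peptide to VDR; plates are read after 2 h at room temperature.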
HP1b binding inh = HTS for Inhibitors of HP1-beta Chromodomain Interactions with Methylated Histone Tails; Chromobox protein homolog 1 (Homo sapiens), P83916; AlphaScreen HP1-beta / biotin-H3K9me3 peptide binding; Potency, µM (doses to about 114 µM), for the others: at the highest dose activity change, negative = inhibition, most hits filed as inhibitors; actives 0.56% (n = 390,000); also: nearly all actives have a fitted effect of over 70% in size
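AlphaScreen: HP1-beta (50 nM) preformed 30 min with biotin-H3(1-18)K9me3 peptide (50 nM) in PBS pH 7.4, 0.01% Tween-20. Compound added for 30 min at RT, then streptavidin donor/nickel chelate acceptor beads (10 ug/mL) for 30 min.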
PLK1 PBD inh = qHTS for Inhibitors of PLK1-PDB (polo-like kinase 1 - polo-box domain): Primary Screen | AID 720504, 2013 | Plk1 PBD binding of FITC phosphopeptide, fluorescence polarization | actives 2.8% (n = 360,000) | Potency, µM, inactives show max response, negative = inhibition, most hits filed as inhibitors; also: series mostly up to about 57 µM; % is scaled to controls: 0 for no effect and ±100 for the full control effect; nearly all actives have a fitted effect of over 65% in size
JMJD2A Tudor = qHTS Assay for Inhibitors of JMJD2A-Tudor Domain. actives 4.4% (n = 390,000). Potency, µM (top dose mostly 114 µM), without a hit: top-dose activity change, negative = inhibition, actives largely listed as inhibitors. AlphaScreen JMJD2A-Tudor / H3K4me3 peptide binding; also: % is scaled to controls: 0 for no effect and ±100 for the full control effect; nearly all actives have a fitted effect of over 50% in size
Target sequence (O75164 whole entry, looked up, the tested form may be a part): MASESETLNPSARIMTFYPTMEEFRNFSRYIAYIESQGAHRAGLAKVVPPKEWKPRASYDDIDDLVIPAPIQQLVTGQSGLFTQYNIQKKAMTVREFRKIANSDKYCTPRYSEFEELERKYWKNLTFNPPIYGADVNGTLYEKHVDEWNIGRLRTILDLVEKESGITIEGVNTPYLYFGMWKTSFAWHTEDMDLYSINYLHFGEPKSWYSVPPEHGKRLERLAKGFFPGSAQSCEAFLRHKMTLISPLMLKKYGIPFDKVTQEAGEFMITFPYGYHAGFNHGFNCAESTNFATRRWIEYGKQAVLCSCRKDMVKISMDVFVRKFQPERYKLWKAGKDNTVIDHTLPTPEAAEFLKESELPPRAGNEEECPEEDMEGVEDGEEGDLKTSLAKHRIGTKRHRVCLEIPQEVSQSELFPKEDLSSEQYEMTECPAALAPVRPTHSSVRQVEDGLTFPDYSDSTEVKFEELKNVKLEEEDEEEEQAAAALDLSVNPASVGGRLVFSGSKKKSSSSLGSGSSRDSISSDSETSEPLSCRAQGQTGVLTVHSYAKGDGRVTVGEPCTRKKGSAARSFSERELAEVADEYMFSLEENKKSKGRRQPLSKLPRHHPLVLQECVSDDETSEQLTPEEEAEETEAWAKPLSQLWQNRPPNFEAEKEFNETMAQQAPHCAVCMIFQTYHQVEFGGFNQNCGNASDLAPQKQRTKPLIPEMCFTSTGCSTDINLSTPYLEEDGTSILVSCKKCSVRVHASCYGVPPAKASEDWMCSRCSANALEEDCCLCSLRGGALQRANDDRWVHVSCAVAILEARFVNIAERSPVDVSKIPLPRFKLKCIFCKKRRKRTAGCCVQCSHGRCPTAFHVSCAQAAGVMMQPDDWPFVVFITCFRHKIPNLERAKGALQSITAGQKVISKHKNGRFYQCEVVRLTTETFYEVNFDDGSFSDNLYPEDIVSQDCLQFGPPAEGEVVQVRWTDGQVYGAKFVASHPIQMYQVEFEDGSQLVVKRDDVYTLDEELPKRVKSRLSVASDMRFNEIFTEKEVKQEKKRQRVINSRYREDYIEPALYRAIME
BAZ2B block = qHTS Assay for Inhibitors of BAZ2B; Bromodomain adjacent to zinc finger domain protein 2B (Homo sapiens), Q9UIF8; AlphaScreen BAZ2B-H3K14Ac peptide displacement; Potency, µM (series often up to 114 µM), for inactives: at the highest dose activity change, negative = inhibition, hits mostly inhibitors; actives 4.4% (n = 360,000); AID 504333, 2011; also: % is scaled to controls: 0 for no effect and ±100 for the full control effect; nearly all actives have a fitted effect of over 60% in size
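In this displacement format the biotinylated H3(5-23) peptide acetylated at Lys14 serves as ligand at 50 nM, with BAZ2B at 50 nM in PBS pH 7.4 containing 0.01% Tween-20. Donor and acceptor beads are 10 ug/mL final.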
Active calls of the source: *; ? = inconclusive; · = no result shown; [ ] = dose if it differs, or a comment. Only some compounds are listed: those with a hit (about 11% of all), similar ones and a draw of the others. Calls follow the shape of the dose curve; as a rule, active = well fitted curve in the direction sought with a large enough effect; inconclusive = small, poorly fitted or top-dose-only effect, or another doubt; inactive = no such curve, though single readings can be large; an effect the other way counts as inactive or inconclusive. Potency is read from the fitted curve at half-maximal effect.

SMILES | G9a inh | VDR inhibitor | HP1b binding inh | PLK1 PBD inh | JMJD2A Tudor | BAZ2B block
O=C(O)CCc1ccc(-c2ccccc2)n1NC(=O)c1sc2ccccc2c1Cl | 50.1µM* | 12.3% | -21.4% | -15.1% | 4.0%[57.1 µM] | ?
O=C(Cc1ccc2c(c1)OCCO2)N1CCN(c2ccccc2)CC1 | 50.1µM* | 3.3% | -8.3% | -25.0% | -27.4% | -14.9%
CC/C(=C\C(=O)c1ccncc1)Nc1ccc(Br)cc1 | ? | -4.8% | ? | -2.2% | ? | 50.1µM*
CC(C)CCNC(=O)Cn1c(NCCC(C)C)nc2c1c(=O)n(C)c(=O)n2C | · | -10.6% | 19.4% | -1.7% | -6.9% | ·
O=C(NC1CCCCC1)C1c2ccccc2OCC(=O)N1Cc1cccnc1 (stereo not drawn) | · | · | · | -1.7% | · | ·
O=C1NCCCc2c1oc1cc(Br)c(O)c(Br)c21 | 50.1µM* | 3.7% | -4.0% | -7.2% | -19.4% | -2.5%
O=C(C[n+]1cc(-c2ccc(Cl)cc2)n2c1CCCCC2)c1ccccc1 | 10.5%[12.7 µM] | 7.0% | 45.9% | -14.6% | -19.4% | -3.8%
CCCCC(=O)NNC(=S)NC(=O)CCC | 10µM* | -16.5% | 21.4% | -7.9% | 50.1µM* | 26.0%
Cc1oc2c(CN3CCCC3)c(O)ccc2c(=O)c1-c1ccc(Br)cc1 | 0.6% | 24.6% | 24.5% | 0.3% | -13.5% | -19.5%
CN(C)c1ccc(C=C2SC(=S)N(Cc3ccco3)C2=O)cc1 | · | · | · | 62.8% | · | ·
CCc1cccc(C)c1NC(=O)CSc1nnc(N)s1 | 37.4%[59 µM] | -14.1% | 15.3% | · | -14.4% | 0.5%
CN1C(=O)CC(NNC(=O)c2ccccc2)C1=O (stereo not drawn) | · | -7.7% | 26.3% | -1.6% | 0.3% | -0.6%
O=C(NNC(=O)c1ccc(Br)cc1)c1ccncc1 | -33.5%[0.501 µM] | -20.6% | 50.5% | 3.0% | 4.3% | -0.4%
COCCNc1nc(=S)[nH]c2cc(OC)c(OC)cc12 | 35.5µM* | -20.0% | 40.4% | -12.0% | ? | -28.2%
O=C(NN=C1CCCCCC1)c1cc(-c2ccccc2)nc2ccccc12 | 9.7% | -24.8% | -14.8% | 2.99µM* | ? | -3.6%[57.1 µM]
Cc1cc(C(F)(F)F)nc(SCC(=O)NC2=NC(=O)C(C)S2)n1 (stereo not drawn) | ? | -12.2% | 4.4% | ? | -24.7% | 5.0%
O=C1c2nccnc2C(=O)N1c1ccc(C(F)(F)F)cc1 | 50.1µM* | -12.6% | 25.4% | -6.1% | -13.6% | -38.6%
Cc1nnc(SCC(=O)NNC(=O)c2ccc(Cl)cc2)s1 | 11.3%[59 µM] | -15.4% | 12.6% | -15.1% | -9.7% | -10.1%
CC(=O)Nc1ccc(S(=O)(=O)NC(C)c2ccncc2)cc1 (stereo not drawn) | ? | -17.6% | 28.5% | 1.0% | -6.0% | 9.2%
Cc1ccc(NC(=O)CN2C(=O)NC(Cc3ccccc3)C2=O)cc1Cl (stereo not drawn) | 7.8%[12.7 µM] | -4.6% | 37.9% | 0.9% | -5.5% | 1.9%
CCN1CCN(CC2COc3ccccc3O2)CC1 (stereo not drawn) | -35.1%[2.33 µM] | 3.3% | 22.3% | 4.6% | -9.6% | ?
CN(C)S(=O)(=O)c1cc(NC(=O)CN2CCc3ccccc32)ccc1Cl | 15.8µM* | 32.6% | 0.8% | -10.4% | -17.4% | -14.7%
Nc1c(-c2ccccc2)c(CN2CCOCC2)nn1-c1cccc([N+](=O)[O-])c1 | 5.3% | -9.3% | 34.8% | 4.6% | -8.2% | -18.3%
Cc1ccc(CCNC(=O)C2CC(=O)N(CCc3ccc(C)cc3)C2)cc1 (stereo not drawn) | -1.5%[59 µM] | 3.4% | 11.3% | · | -21.7% | 2.4%
COc1ccccc1/C=C/c1nc(S(=O)(=O)c2ccccc2)c(NCCN(C)C)o1 | ? | ? | 29.1% | 29.9µM* | ? | -18.1%
